Data reported in PubChem BioAssay.
Activity calls are given as the source filed them.

How the values were obtained:
[1] = target: Albumin (Bos taurus) (UniProt P02769); experiment: bovine serum albumin binders on microarray, profiling panel, artefact control for SMM control protein annotation, biochemical, small-molecule microarray, Alexa647 label, 635/667 nm fluorescence (AID 1118); details: BSA-A647 binding, fluorescence 635 nm, higher = more signal;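 note: score merges 667 nm emission intensity and signal-to-noise per printed compound spot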
Chain of Albumin (Bos taurus) (P02769 whole entry, looked up): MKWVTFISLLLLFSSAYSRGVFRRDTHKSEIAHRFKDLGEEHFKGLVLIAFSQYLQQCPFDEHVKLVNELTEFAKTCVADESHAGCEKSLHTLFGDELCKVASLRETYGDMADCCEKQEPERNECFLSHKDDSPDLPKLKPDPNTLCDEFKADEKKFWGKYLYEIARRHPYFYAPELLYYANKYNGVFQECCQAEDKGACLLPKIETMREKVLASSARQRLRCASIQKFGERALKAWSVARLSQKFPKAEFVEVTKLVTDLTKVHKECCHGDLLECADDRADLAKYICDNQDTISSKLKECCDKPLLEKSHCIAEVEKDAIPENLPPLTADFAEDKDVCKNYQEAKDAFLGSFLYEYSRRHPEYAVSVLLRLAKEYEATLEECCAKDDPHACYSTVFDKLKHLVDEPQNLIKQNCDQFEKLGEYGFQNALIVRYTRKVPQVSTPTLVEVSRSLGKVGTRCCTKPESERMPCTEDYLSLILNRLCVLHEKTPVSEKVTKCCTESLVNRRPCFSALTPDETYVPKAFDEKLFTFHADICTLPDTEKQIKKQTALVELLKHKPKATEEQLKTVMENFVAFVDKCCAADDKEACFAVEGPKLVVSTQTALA

[2] = small-molecule microarray binders of probe aXIP, primary screen, biochemical, NeuroSMM set, 635/667 nm fluorescence (AID 1119); details: higher = more signal, called active from +8 up or from −8 down;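 note: probe is the protein aXip251-270 applied at 1 µg/mL to compound-printed slides; binding of probe to printed compounds measured as 667 nm fluorescence plus signal to noise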
[3] = small-molecule binders of probe aNOTCH3, primary screen, biochemical, small-molecule microarray, 635/667 nm fluorescence (AID 1120); details: higher = more signal;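 note: probe is a biotin-tagged antibody raised against NOTCH3 rather than NOTCH3 protein; score merges spot fluorescence near 667 nm with spot signal to noise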
[4] = small-molecule binders of probe aNOTCH2, primary screen, biochemical, small-molecule microarray, 635/667 nm fluorescence (AID 1121); details: higher = more signal;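 note: score merges feature fluorescence read at 667 nm with its signal to noise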
[5] = target: Carbonic anhydrase 2 (Homo sapiens) (UniProt P00918); experiment: CAII small-molecule binders, profiling panel, biochemical, small-molecule microarray, Alexa647-labelled CAII (AID 1122); details: CAII-A647 binding fluorescence, higher = more signal
[6] = COS7 lysate on small-molecule microarray, probe aHis, 635 nm (AID 1123); details: COS7 cell lysate, fluorescence, higher = more signal;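 note: z-score combines 667nm fluorescence intensity with signal-to-noise per printed compound spot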
[7] = compound binding in COS7 lysate, probe aLAP1, primary screen, cell lysate, small-molecule microarray (AID 1124); details: probe aLAP1, fluorescence, higher = more signal;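 note: lysate comes from COS7 cells expressing LAP1 and is applied at 0.3 µg/mL; score merges spot fluorescence near 667 nm with signal-to-noise over triplicate slides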
[8] = test system: Sam68 (KHDRBS1); experiment: Sam68 small-molecule binders, primary screen, biochemical, small-molecule microarray, 635 nm fluorescence (AID 1125); details: small-molecule microarray binding, higher = more signal;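 note: score merges 667 nm channel intensity with signal to noise over triplicate slides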
[9] = test system: Chordin-like protein 2 (CHRDL2); experiment: CHRDL2 small-molecule binders, primary screen, biochemical, small-molecule microarray, 635 nm fluorescence (AID 1126); details: small-molecule microarray binding, fluorescence 635 nm; higher = more signal;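 note: printed compound slides probed with Chrdl2 protein at 4 µg/mL for 1 h at 4 C; score merges 667 nm emission intensity with signal to noise over three replicate slides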
[10] = target: Concanavalin-A (Canavalia ensiformis) (UniProt P02866); experiment: ConA small-molecule binders, primary screen, artefact control for SMM control protein annotation, biochemical, small-molecule microarray, Alexa647 label, 635 nm (AID 1127); details: ConA-A647 binding fluorescence, higher = more signal;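 note: z combines 667 nm emission intensity with signal-to-noise across three replicate slides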
Chain of Concanavalin-A (Canavalia ensiformis) (P02866 whole entry, looked up): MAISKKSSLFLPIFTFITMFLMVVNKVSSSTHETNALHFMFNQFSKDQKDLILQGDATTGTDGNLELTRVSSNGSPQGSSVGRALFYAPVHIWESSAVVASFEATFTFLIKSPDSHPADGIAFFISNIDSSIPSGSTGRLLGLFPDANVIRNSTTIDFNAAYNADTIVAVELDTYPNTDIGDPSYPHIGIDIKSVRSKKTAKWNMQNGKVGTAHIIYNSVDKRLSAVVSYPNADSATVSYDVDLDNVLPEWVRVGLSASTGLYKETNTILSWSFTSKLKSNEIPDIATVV

[11] = anti-His antibody binders, primary screen, artefact control for SMM control protein annotation, biochemical, small-molecule microarray, 635 nm fluorescence (AID 1128); details: anti-His Alexa647 antibody binding, higher = more signal;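 note: score merges feature fluorescence with signal-to-noise for each printed compound spot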
[12] = test system: Human papillomavirus type 1a E7 protein (residues 1-88); experiment: HPV1a E7 small-molecule binders, primary screen, biochemical, small-molecule microarray, residues 1-88, 635 nm (AID 1129); details: small-molecule microarray binding, fluorescence 635 nm; higher = more signal
[13] = target: Focal adhesion kinase 1 (Homo sapiens) (UniProt Q05397); experiment: small-molecule microarray binders of FAK, primary screen, biochemical, 635/667 nm fluorescence, BSA, DTT (AID 1130); details: PTK2 binding, 635 nm fluorescence, higher = more signal;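 note: composite of spot emission at 667 nm and signal to noise over triplicate slides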
Chain of Focal adhesion kinase 1 (Homo sapiens) (Q05397 whole entry, looked up): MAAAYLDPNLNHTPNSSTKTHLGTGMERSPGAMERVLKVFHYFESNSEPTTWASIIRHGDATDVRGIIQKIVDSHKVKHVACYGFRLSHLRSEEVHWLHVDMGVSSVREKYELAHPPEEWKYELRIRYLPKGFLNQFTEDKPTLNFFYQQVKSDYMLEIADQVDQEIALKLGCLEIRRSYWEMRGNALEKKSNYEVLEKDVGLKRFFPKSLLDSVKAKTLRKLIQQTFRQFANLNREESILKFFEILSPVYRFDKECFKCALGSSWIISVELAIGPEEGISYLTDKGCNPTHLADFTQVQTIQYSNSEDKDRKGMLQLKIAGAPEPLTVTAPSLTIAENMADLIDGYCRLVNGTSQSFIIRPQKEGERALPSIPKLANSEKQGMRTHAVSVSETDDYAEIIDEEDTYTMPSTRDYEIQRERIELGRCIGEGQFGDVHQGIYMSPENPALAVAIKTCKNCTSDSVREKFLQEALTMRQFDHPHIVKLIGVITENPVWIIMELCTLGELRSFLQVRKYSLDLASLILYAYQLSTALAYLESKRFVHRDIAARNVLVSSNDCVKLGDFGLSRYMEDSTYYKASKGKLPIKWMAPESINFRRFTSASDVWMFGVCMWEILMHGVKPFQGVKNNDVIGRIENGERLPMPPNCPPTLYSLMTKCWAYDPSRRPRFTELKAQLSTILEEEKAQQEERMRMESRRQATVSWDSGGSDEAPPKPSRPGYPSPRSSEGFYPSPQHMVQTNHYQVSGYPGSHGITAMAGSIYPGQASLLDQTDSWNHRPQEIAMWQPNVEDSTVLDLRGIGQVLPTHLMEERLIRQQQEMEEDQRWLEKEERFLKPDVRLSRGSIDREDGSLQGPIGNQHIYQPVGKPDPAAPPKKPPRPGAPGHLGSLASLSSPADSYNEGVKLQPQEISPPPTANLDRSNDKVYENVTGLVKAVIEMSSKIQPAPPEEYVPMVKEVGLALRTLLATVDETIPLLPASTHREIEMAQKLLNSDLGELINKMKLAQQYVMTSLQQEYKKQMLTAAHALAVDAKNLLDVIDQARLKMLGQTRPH

[14] = test system: Fibrinogen (Alexa647-labelled); experiment: fibrinogen binders on compound microarrays, profiling panel, artefact control for SMM control-protein annotation, biochemical, small-molecule microarray, 635/667 nm fluorescence (AID 1131); details: fibrinogen-A647 binding fluorescence, higher = more signal;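 note: z-score merges 667 nm fluorescence with per-spot signal-to-noise over triplicate slides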
[15] = target: Follistatin (Homo sapiens) (UniProt P19883); experiment: follistatin binders on small-molecule microarrays, primary screen, biochemical, small-molecule microarray, 635/667 nm fluorescence (AID 1132); details: FST binding, 635 nm fluorescence, higher = more signal
Chain of Follistatin (Homo sapiens) (P19883 whole entry, looked up): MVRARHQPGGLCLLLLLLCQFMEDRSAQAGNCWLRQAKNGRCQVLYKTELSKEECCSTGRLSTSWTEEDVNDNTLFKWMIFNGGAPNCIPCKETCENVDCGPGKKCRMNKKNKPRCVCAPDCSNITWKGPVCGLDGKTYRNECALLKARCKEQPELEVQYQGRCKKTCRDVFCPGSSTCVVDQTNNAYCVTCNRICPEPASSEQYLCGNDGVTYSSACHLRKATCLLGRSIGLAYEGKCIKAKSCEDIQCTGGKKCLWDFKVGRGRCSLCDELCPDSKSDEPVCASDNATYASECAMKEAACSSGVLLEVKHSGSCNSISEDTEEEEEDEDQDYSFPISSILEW

[16] = target: Fibroblast growth factor 2 (Homo sapiens) (UniProt P09038); experiment: FGF2 binders on small-molecule microarrays, primary screen, biochemical, small-molecule microarray, 635/667 nm fluorescence (AID 1133); details: small-molecule microarray binding, FGF2, fluorescence 635/667; higher = more signal
Chain of Fibroblast growth factor 2 (Homo sapiens) (P09038 whole entry, looked up): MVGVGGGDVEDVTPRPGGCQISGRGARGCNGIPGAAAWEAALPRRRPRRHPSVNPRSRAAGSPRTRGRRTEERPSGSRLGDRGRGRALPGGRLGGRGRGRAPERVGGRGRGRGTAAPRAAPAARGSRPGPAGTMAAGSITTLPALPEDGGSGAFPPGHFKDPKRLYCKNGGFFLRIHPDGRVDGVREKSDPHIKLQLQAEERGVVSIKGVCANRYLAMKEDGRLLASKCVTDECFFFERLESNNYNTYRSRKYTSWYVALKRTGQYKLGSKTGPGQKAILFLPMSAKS

[17] = mitochondrial membrane potential change in A549 cells, profiling panel, cell-based, JC-1 fluorescence, basal, 24 h, 100 nL (AID 1138); details: higher = more signal;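 note: A549 lung adenocarcinoma cells under basal conditions with no added stimulus; test concentration not given here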
[18] = test system: Lefty1; experiment: Lefty1 binders on small-molecule microarrays, primary screen, biochemical, small-molecule microarray, 635/667 nm fluorescence (AID 1139); details: small-molecule microarray binding, fluorescence 635/667; higher = more signal
[19] = test system: wheat germ agglutinin (Triticum aestivum), Alexa647-labelled; experiment: wheat germ agglutinin binders on compound microarrays, profiling panel, artefact control for SMM control-protein annotation, biochemical, small-molecule microarray, 635/667 nm fluorescence (AID 1140); details: WGA-A647 binding, 635 nm fluorescence, higher = more signal;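 note: score merges 667 nm feature emission with signal to noise over triplicate slides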
[20] = target: Luciferin 4-monooxygenase (Photinus pyralis) (UniProt P08659); experiment: firefly luciferase enzyme inhibitors, primary screen, biochemical, luminescence, purified enzyme, 2006 set (AID 1141); details: SteadyGlo luminescence, 30 min, higher = more signal, called active from +8 up or from −8 down;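 note: cell-free assay with purified firefly luciferase at 100 ng per well in PBS; test concentration not given here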
Chain of Luciferin 4-monooxygenase (Photinus pyralis) (P08659 whole entry, looked up): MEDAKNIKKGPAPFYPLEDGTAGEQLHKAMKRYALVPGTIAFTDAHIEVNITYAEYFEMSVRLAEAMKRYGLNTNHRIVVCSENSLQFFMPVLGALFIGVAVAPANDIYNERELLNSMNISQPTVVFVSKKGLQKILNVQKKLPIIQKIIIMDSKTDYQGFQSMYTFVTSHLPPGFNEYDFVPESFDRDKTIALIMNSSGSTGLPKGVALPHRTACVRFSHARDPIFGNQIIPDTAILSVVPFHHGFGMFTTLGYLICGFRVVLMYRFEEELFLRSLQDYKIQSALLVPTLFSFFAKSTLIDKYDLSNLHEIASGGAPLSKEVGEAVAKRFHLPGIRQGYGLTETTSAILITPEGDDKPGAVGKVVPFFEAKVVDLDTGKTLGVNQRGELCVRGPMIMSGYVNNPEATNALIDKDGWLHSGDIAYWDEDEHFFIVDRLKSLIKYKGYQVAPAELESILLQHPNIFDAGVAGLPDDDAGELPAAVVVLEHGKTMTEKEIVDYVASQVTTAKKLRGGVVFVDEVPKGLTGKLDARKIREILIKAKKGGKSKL

SMILES | composite z-score [1] | composite Z-score [2] | composite z-score [3] | composite z-score [4] | composite z-score [5] | composite z-score [6] | composite z-score [7] | composite z-score [8] | composite z-score [9] | composite z-score [10] | composite z-score [11] | composite z-score [12] | composite z-score [13] | composite z-score [14] | composite z-score [15] | composite z-score [16] | z-score [17] | composite z-score [18] | composite z-score [19] | z-score [20]
C#CCCCON=C1C[C@@H](O)[C@@H](O)[C@@H]2[C@@H]3C(=O)N(CCC(=O)OCC)C(=O)[C@@H]3CC[C@H]12 | 0.356 | 0.269 (inactive) | -0.042 | -0.0837 | 0.222 | 0.769 | 0.613 | 1.32 | 0.247 | 1.07 | 0.997 | 0.929 | -0.0834 | 0.375 | 1.06 | 0.613 | 0.317 | 0.861 | 0.101 | -0.891 (inactive)
CO[C@H]1COC(=O)CC=C[C@H](C)[C@@H](OC)COC(=O)[C@@H](C)COC(=O)CC=C[C@@H]1C | -0.93 | 0.793 (inactive) | -0.0647 | -0.146 | -0.535 | -0.25 | -0.145 | -0.132 | 1.51 | -1.85 | -0.756 | -0.699 | -0.111 | -1.26 | 1.5 | 1.77 | 0.657 | 1.55 | -1.05 | -0.454 (inactive)
CCOC(=O)[C@H](Cc1ccccc1)NC(=O)CCC1CC(OC(=O)NCCc2ccc(F)cc2)CC2(CCCC(COC(=O)NCCOC)O2)O1 (stereo not given in full) | 0.257 | 0.0225 (inactive) | 0.0525 | -0.157 | 0.0121 | 1.07 | 0.148 | 1.32 | 0.657 | 0.404 | 0.384 | 1.17 | 2.79 | 0.916 | 1.01 | 0.557 | 0.671 | 1.26 | 0.526 | -0.24 (inactive)
O=C1[C@H]2[C@H]3[C@H](O)[C@H](O)CC(=NOCc4ccccc4)[C@H]3CC[C@H]2C(=O)N1Cc1ccc2c(c1)OCO2 | 0.116 | -0.192 (inactive) | 0.0116 | -0.146 | -0.0448 | 1.1 | 0.148 | -0.18 | 0.408 | -0.261 | -0.169 | 0.186 | -0.175 | 0.632 | 0.214 | 0.533 | -0.626 | 0.397 | 0.492 | 1.23 (inactive)
CON=CC[C@@H]1C=C[C@H](OC(C)=O)[C@@H](COC(C)=O)O1 | -0.714 | 1.33 (inactive) | 0.287 | 0.0007 | 0.397 | 0.043 | 0.18 | -0.0499 | 0.679 | -0.32 | 0.0374 | -0.534 | 0.538 | -0.146 | 0.606 | 0.495 | 0.296 | 0.596 | 0.0389 | 0.218 (inactive)
CC(C)=NO[C@H](C)c1cn([C@H](CO)Cc2ccccc2)nn1 | 0.364 | -0.178 (inactive) | -0.0932 | -0.123 | 0.13 | 0.559 | -0.536 | 0.444 | -0.0691 | 1.1 | 1.28 | 0.464 | 0.548 | 0.991 | 0.139 | 0.137 | -0.34 | 0.137 | -0.026 | -1.69 (inactive)
